# Active and inactive are the calls of the source. Unless noted, the rule behind the calls is not given here.
# How the values were obtained:
# [1] = system: XIP peptide (Xip251-270) binding; experiment: small-molecule binders of XIP peptide, primary screen, biochemical, small-molecule microarray, fluorescence 635/667 nm, 0.1 µg/mL protein (AID 1182); settings: fluorescent protein binding, 635 nm, higher = more signal, called active from +8 up or from −8 down
# XIP peptide (Xip251-270) = experiment: small-molecule binders of XIP peptide, primary screen, biochemical, small-molecule microarray, fluorescence 635/667 nm, 0.5 µg/mL protein (AID 1183); settings: small-molecule microarray binding, fluorescence 635 nm; higher = more signal
# [2] = Plasmodium falciparum growth inhibition, primary screen, strain 3D7, DAPI fluorescence, 100 nL (AID 1184);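 note: parasites grown inside human red blood cells in medium with human serum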; settings: P. falciparum 3D7 growth, 3 d, higher = more signal
# [3] = biological target: Homeobox protein Hox-A13 (Mus musculus) (UniProt Q62424); experiment: inhibitors of HoxA13-DNA binding, primary screen, biochemical, fluorescence polarization, labeled oligonucleotide (AID 1185); settings: 15 min, higher = more signal, called active from +8 up or from −8 down
# [4] = inhibitors of hydroxyurea-induced Chk1 phosphorylation, primary screen, imaging, HeLa, phospho-Chk1 antibody, percent positive cells (AID 1186); settings: hydroxyurea-induced phospho-Chk1 immunofluorescence imaging, higher = more signal
# [5] = inhibitors of hydroxyurea-induced Chk1 phosphorylation, primary screen, imaging, HeLa, phospho-Chk1 nuclear intensity (AID 1187); settings: hydroxyurea-induced phospho-Chk1 immunofluorescence imaging, higher = more signal
# Sequence of Homeobox protein Hox-A13 (Mus musculus) (Q62424 whole entry, looked up): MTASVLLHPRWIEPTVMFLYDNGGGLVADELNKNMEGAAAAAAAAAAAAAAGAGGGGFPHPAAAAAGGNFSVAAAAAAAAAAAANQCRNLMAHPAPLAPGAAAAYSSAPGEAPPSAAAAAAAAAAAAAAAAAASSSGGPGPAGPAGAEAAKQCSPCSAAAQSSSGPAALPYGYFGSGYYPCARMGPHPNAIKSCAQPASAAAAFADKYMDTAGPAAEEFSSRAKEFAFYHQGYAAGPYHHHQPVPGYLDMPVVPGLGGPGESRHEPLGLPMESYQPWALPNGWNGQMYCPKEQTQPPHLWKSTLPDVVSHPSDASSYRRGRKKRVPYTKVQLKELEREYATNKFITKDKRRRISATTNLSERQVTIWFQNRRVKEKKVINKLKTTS
SMILES,composite z-score [1],composite z-score (XIP peptide (Xip251-270)),z-score [2],z-score [3],z-score [4],z-score [5]
CC(C)[C@H]1NC(=O)[C@@]23C(=O)N[C@@H](Cc4ccccc4)C2[C@H](C)[C@@]2(C)O[C@H]2C3/C=C/C/C=C\CNC(=O)[C@H](Cc2ccccc2)NC1=O (stereo not given in full),0.21 (inactive),0.763,-2.45,-5.69 (inactive),0.174 (inactive),0.5 (inactive)
CC(C)=CCCC(C)=CC(O)C1C=CC2C(=O)N(c3ccccc3)C(=O)C2N1Nc1ccccc1F (stereo not given),0.0917 (inactive),0.546,0.203,-3.38 (inactive),0.0156 (inactive),0.0908 (inactive)
[N-]=[N+]=NCc1ccccc1C[C@@]1(C(=O)N2CCCCC2)N=C(c2ccc(OCCCO)cc2)O[C@@H]1c1ccccc1CN=[N+]=[N-],0.0378 (inactive),-0.0651,-2.55,0.301 (inactive),-0.382 (inactive),-0.903 (inactive)
[N-]=[N+]=NCc1ccccc1[C@@H]1OC(c2ccc(OCCCO)cc2)=N[C@]1(Cc1ccccc1N=[N+]=[N-])C(=O)NCCN1CCOCC1,0.24 (inactive),0.878,-2.45,-4.64 (inactive),-0.276 (inactive),-0.22 (inactive)
O=C1O[C@H](c2ccccc2)[C@H](c2ccccc2)N2[C@H]1[C@@H](C(=O)Nc1nc3ccccc3s1)[C@]1(C(=O)Nc3ccc(C#CC4=CCCCC4)cc31)[C@H]2c1ccc(O)cc1,0.847 (inactive),0.541,-0.987,3.34 (inactive),-0.433 (inactive),-0.749 (inactive)
CC(C)CNC(=O)[C@@H]1c2ccccc2C(=O)N(C2CCCCC2)[C@H]1c1ccc(CO)cc1,0.737 (inactive),0.652,-0.68,-2.05 (inactive),-0.411 (inactive),-0.339 (inactive)
O=c1cccc(-c2ccco2)o1,-0.103 (inactive),0.337,2.05,-1.92 (inactive),0.0593 (inactive),-0.106 (inactive)
COC(=O)[C@@]1(Cc2ccc(F)cc2)[C@H]2c3cc(C(=O)N4CCCC4)n(C)c3C[C@H]2CN1C(=O)c1ccccc1,0.125 (inactive),0.664,-0.37,-6.1 (inactive),-0.0152 (inactive),0.504 (inactive)
CC1CC/C=C\[C@H]2OC34C=CCN(CCN5CCOCC5)C(=O)[C@H]3N(C(C)CO)C(=O)[C@@H]4C2C(=O)O1 (stereo not given in full),-0.153 (inactive),0.371,-0.359,-5.12 (inactive),0.16 (inactive),0.219 (inactive)
COC(=O)[C@@]1(Cc2ccc(F)cc2)[C@H]2c3cc(C(=O)N4CCCC4)n(CC4CC4)c3C[C@H]2CN1C(=O)c1ccccc1,1.84 (inactive),0.245,-1.36,-4.69 (inactive),0.396 (inactive),0.0021 (inactive)
COCCOC(=O)N1C(=O)[C@@]2(c3cc(C#CC4(O)CCCCCC4)ccc31)[C@H](c1ccc(OCCO)cc1)N1[C@H](c3ccccc3)[C@H](c3ccccc3)OC(=O)[C@H]1[C@@H]2C(=O)Nc1nc2ccccc2s1,0.284 (inactive),0.78,-0.726,1.07 (inactive),0.218 (inactive),0.561 (inactive)
C=C(COC)C(=O)CC[C@@H](OC(=O)c1cccnc1)c1ccccc1OCCO,-0.288 (inactive),-0.576,-3.07,-4.3 (inactive),0.329 (inactive),0.162 (inactive)
C[C@]1(C(=O)NCC(F)(F)F)c2ccccc2C(=O)N(Cc2ccccc2)[C@H]1c1ccc(CO)cc1,0.636 (inactive),-0.0904,0.169,-4.07 (inactive),-0.301 (inactive),-0.232 (inactive)
O=C1C2C=CC(C(O)c3cccc(O)c3)N(Nc3ccccc3)C2C(=O)N1c1ccccc1 (stereo not given),-0.234 (inactive),0.214,-0.267,-1.18 (inactive),0.293 (inactive),0.126 (inactive)
Cc1ccc(S[C@]2(C(=O)NC(C)C)CC(=O)N(C(C)C)[C@@H]2c2ccc(CO)cc2I)cc1,0.317 (inactive),0.101,-2.02,-2.58 (inactive),0.0841 (inactive),0.925 (inactive)
COc1cc(NN2C(C(O)C3CCCCC3)C=CC3C(=O)N(c4ccccc4)C(=O)C32)cc(OC)c1OC (stereo not given),1.15 (inactive),0.751,-0.495,-4.43 (inactive),0.0699 (inactive),-0.253 (inactive)
NCCCCCNC(=O)[C@@H]1C[C@@H]2C(=O)N3CCC[C@H]3C(=O)N2[C@@H]1c1ccc(O)cc1,0.0353 (inactive),0.0129,0.0766,-1.74 (inactive),0.299 (inactive),0.235 (inactive)
COC(=O)[C@@]1(Cc2ccccc2)[C@H]2c3cc(C(=O)N(C)C)n(CCn4cc([N+](=O)[O-])nc4C)c3C[C@H]2CN1C(=O)c1ccccc1,0.731 (inactive),0.83,0.391,-1.73 (inactive),-0.3 (inactive),-0.424 (inactive)

SMILES,composite z-score [1],composite z-score (XIP peptide (Xip251-270)),z-score [2],z-score [3],z-score [4],z-score [5]
CC(C)C[C@@H]1NC(=O)[C@@]23C(=O)N[C@@H](Cc4ccccc4)C2[C@H](C)[C@@]2(C)O[C@H]2C3/C=C/C/C=C\CNC(=O)[C@@H](C)NC1=O (stereo not given in full),0.772 (inactive),0.649,-1.65,-4.91 (inactive),-0.674 (inactive),-0.734 (inactive)
[N-]=[N+]=NC[C@H](Cc1ccccc1)NC(=O)c1ccccc1,-0.359 (inactive),0.108,-0.855,-0.271 (inactive),0.0506 (inactive),0.216 (inactive)
CC=CC(O)C1C=CC2C(=O)NC(=O)C2N1Nc1ccccn1 (stereo not given),2.39 (inactive),0.684,-0.0521,-1.1 (inactive),0.517 (inactive),0.359 (inactive)
CN1C(=O)C2C=CC(C(O)c3cc(C(F)(F)F)cc(C(F)(F)F)c3)N(NC(=O)OC(C)(C)C)C2C1=O (stereo not given),1.07 (inactive),0.623,-1.32,-5.04 (inactive),0.0279 (inactive),0.275 (inactive)
CCN(CC)c1ccc(N2CC=CC34O[C@@H]5C=CCCOC(=O)C5[C@H]3C(=O)N(CCO)[C@@H]4C2=O)cc1 (stereo not given in full),-0.828 (inactive),-0.72,0.0497,-5.85 (inactive),-0.516 (inactive),-0.584 (inactive)
C=C(COC)C(=O)CC[C@H](OC(=O)c1cccnc1)c1ccc(CO)o1,0.0246 (inactive),0.193,0.535,-4.81 (inactive),0.169 (inactive),-0.143 (inactive)
Cc1ccc(S[C@]2(C(=O)NCC(C)C)CC(=O)N(C3Cc4ccccc4C3)[C@@H]2c2ccc(CO)cc2I)cc1,-0.238 (inactive),-0.658,-0.233,-2.9 (inactive),0.495 (inactive),0.307 (inactive)
CCCCCCCCCCC(O)C1C=CC2C(=O)N(c3ccccc3)C(=O)C2N1Nc1ccccc1F (stereo not given),1.69 (inactive),0.538,0.157,0.356 (inactive),-0.745 (inactive),-1.48 (inactive)
CCOC(=O)C[C@H]1[C@H](OC(=O)c2ccc(-c3ccccc3)cc2)[C@@H](NC(=O)Cc2ccc(OC)cc2)c2cc(OCCCO)ccc2N1C(=O)Cc1ccc(OC)cc1,0.0878 (inactive),-0.015,-1.18,-1.32 (inactive),-0.366 (inactive),0.0566 (inactive)
Nc1cc(Br)ccc1C(=O)O,0.513 (inactive),-0.244,1.1,0.686 (inactive),0.132 (inactive),0.343 (inactive)
C[C@@H]1ON(c2ccc(I)cc2)[C@H](c2ccc(OC(=O)OC(C)(C)C)cc2)[C@H]1C(=O)N1C(=O)OC[C@H]1Cc1ccccc1,0.589 (inactive),0.515,-2.13,-0.866 (inactive),-1.08 (inactive),-0.859 (inactive)
C=C(C(=O)CC[C@@H](OC(=O)c1ccccc1-c1ccccc1C(=O)O)c1ccccc1OCCO)C(C)C,0.341 (inactive),0.698,-2.04,-5.82 (inactive),0.57 (inactive),0.916 (inactive)
NC(=O)N1C(=O)C2C(C1=O)C1C=C(CCCO)C2C(C2CC2)N1Cc1cccc(OC(F)(F)F)c1 (stereo not given),0.198 (inactive),-0.341,1.17,-8.76 (active),0.791 (inactive),0.384 (inactive)
CC(C)c1ccc(NN2C(C(O)Cc3ccccc3)C=CC3C(=O)N(c4ccccc4)C(=O)C32)cc1 (stereo not given),-0.0839 (inactive),0.655,-0.0057,-2.98 (inactive),0.656 (inactive),0.37 (inactive)
COC(=O)[C@@]1(Cc2ccc(OC)cc2)[C@H]2c3cc(C(=O)N4CCCC4)n(Cc4cc(C)n(C)n4)c3C[C@H]2CN1C(=O)c1ccccc1,1.26 (inactive),0.528,-1.44,-4.85 (inactive),-0.6 (inactive),-0.279 (inactive)
CN1C(=O)C2C(C1=O)C1C=C(CCCO)C2C(C2CC2)N1Cc1cc2c(cc1Br)OCO2 (stereo not given),1.34 (inactive),0.891,-1.2,-7.89 (inactive),0.498 (inactive),0.27 (inactive)
CC(=O)NCCCC[C@@H]1NC(=O)[C@@H]2C[C@H](C(=O)NCCCCCCN)[C@H](c3cccc(OCCO)c3)N2C1=O,1.15 (inactive),0.635,1.42,-3.35 (inactive),0.391 (inactive),0.388 (inactive)
